Legend:
Conditions in all cases: concentration: 1 μM, replicates: in singlicate; n = 1
BMPR1A = system: BMPR1A
BMPR1B = system: BMPR1B
BMPR2 = system: BMPR2
BMX = system: BMX
BRAF = system: BRAF
BRK = system: T1, BRK
T1 construct: gene PTK6

BRSK1 = system: BRSK1
BRSK2 = system: BRSK2
BTK = system: BTK
BUB1 = system: BUB1
CAMK1B = system: CAMK1B
CAMK1D = system: CAMK1D
CAMK1G = system: CAMK1G
CAMK1 = system: CAMK1
CAMK2A = system: CAMK2A
CAMK2B = system: CAMK2B
CAMK2D = system: CAMK2D
CAMK2G = system: CAMK2G
CAMK4 = system: CAMK4
CAMKK1 = system: CAMKK1
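Further: KINOMEscan kinase panel screen.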

Row | Structure (SMILES) | %Inh (BMPR1A) [%] | %Inh (BMPR1B) [%] | %Inh (BMPR2) [%] | %Inh (BMX) [%] | %Inh (BRAF) [%] | %Inh (BRK) [%] | %Inh (BRSK1) [%] | %Inh (BRSK2) [%] | %Inh (BTK) [%] | %Inh (BUB1) [%] | %Inh (CAMK1B) [%] | %Inh (CAMK1D) [%] | %Inh (CAMK1G) [%] | %Inh (CAMK1) [%] | %Inh (CAMK2A) [%] | %Inh (CAMK2B) [%] | %Inh (CAMK2D) [%] | %Inh (CAMK2G) [%] | %Inh (CAMK4) [%] | %Inh (CAMKK1) [%]
1 | Cc1cc(-c2ccc3c(c2)CC[C@@H](N[C@@H](C)c2ccccc2)C3)cnc1N.Cl [GW412617] | 0 | 0 | 0 | 50 | 1 | 22 | 0 | 0 | 0 | 17 | 4 | 13 | 100 | 23 | 0 | 0 | 97.6 | 21 | 18 | 12
2 | CS(=O)(=O)c1ccc(-c2nc3n(c2-c2ccncc2)CCC3)cc1 [SKF-105942] | 0 | 0 | 0 | 1 | 0 | 15 | 0 | 0 | 0 | 26 | 7 | 0 | 14 | 8 | 0 | 0 | 6 | 6 | 0 | 0
3 | COC(=O)c1c(-c2ccccc2)c2cc(OC)ccc2c(=O)n1Cc1ccccc1 | 0 | 0 | 0 | 9 | 89 | 0 | 9 | 6 | 54 | 21 | 0 | 20 | 20 | 19 | 15 | 0 | 13 | 18 | 0 | 16
4 | O=C(Nc1n[nH]c2nc(-c3nccs3)c(Br)cc12)C1CCCC1 [SB-742609] | 0 | 0 | 13 | 0 | 12 | 26 | 93 | 85 | 0 | 37 | 20 | 1 | 8 | 0 | 0 | 0 | 15 | 11 | 0 | 8
5 | CS(=O)(=O)c1ccc(-c2c(-c3ncn[nH]3)sc(N3CCOCC3)c2C#N)cc1 | 17 | 4 | 12 | 0 | 12 | 0 | 100 | 32 | 0 | 29 | 25 | 16 | 11 | 13 | 14 | 30 | 6 | 11 | 18 | 19
6 | Clc1cc(Cl)cc(Nc2ccnc(Nc3cc(Cl)cc(Cl)c3)n2)c1 [GSK175726] | 0 | 0 | 5 | 26 | 0 | 21 | 0 | 0 | 0 | 10 | 3 | 10 | 0 | 7 | 4 | 0 | 0 | 8 | 0 | 10
7 | COC(=O)c1c(-c2ccccc2)c2cc(C(=O)O)ccc2c(=O)n1Cc1ccccc1 | 0 | 3 | 0 | 17 | 90 | 0 | 0 | 0 | 0 | 0 | 0 | 1 | 6 | 1 | 0 | 0 | 5 | 0 | 18 | 0
8 | CN(C)CCN(C)C(=O)c1cc(-c2ccncc2)c(-c2ccc(Cl)c(O)c2)o1.Cl.Cl [SB-710397] | 0 | 0 | 31 | 0 | 94.5 | 29 | 2 | 0 | 10 | 95.2 | 6 | 13 | 0 | 10 | 0 | 0 | 0 | 1 | 0 | 0
9 | C[C@@H]1CCCCN1c1cc(-c2ccc3c(N)n[nH]c3c2)nc(N)n1 [GSK2258759] | 0 | 0 | 0 | 12 | 0 | 11 | 0 | 0 | 0 | 0 | 0 | 15 | 0 | 9 | 0 | 0 | 1 | 28 | 0 | 8
10 | COc1cccc(NC(=O)NC2CCN(c3ccnc(Nc4ccc(F)cc4)n3)C2)c1 (centres unmarked) [GSK1379721] | 0 | 0 | 7 | 0 | 0 | 0 | 0 | 0 | 0 | 10 | 27 | 12 | 0 | 10 | 0 | 0 | 6 | 22 | 0 | 18
